# Source: PubChem BioAssay AID652162 (Broad Institute, 2013)
# “And” between values parts separate entries of the source, which are not always exact repeats. Identical values can stand only once. In all, about 350,000 compounds went through this assay and about 840 (0.24%) were called active. Cut-off read from the data, not from the text of the source: active = inhibition above about 10%; inactive = the rest. Shown is part of a subset that was picked to be rich in actives.
# Target: Toxin B (Clostridioides difficile) (UniProt P18177)
# Assay: TcdB glycohydrolase inhibitors, primary screen, biochemical, single point, plate reader (AID 652162)
# Conditions: TcdB glycohydrolase enzymatic assay, at 9.99 µM, active compounds read high
# Sequence of Toxin B (Clostridioides difficile) (P18177 whole entry, looked up): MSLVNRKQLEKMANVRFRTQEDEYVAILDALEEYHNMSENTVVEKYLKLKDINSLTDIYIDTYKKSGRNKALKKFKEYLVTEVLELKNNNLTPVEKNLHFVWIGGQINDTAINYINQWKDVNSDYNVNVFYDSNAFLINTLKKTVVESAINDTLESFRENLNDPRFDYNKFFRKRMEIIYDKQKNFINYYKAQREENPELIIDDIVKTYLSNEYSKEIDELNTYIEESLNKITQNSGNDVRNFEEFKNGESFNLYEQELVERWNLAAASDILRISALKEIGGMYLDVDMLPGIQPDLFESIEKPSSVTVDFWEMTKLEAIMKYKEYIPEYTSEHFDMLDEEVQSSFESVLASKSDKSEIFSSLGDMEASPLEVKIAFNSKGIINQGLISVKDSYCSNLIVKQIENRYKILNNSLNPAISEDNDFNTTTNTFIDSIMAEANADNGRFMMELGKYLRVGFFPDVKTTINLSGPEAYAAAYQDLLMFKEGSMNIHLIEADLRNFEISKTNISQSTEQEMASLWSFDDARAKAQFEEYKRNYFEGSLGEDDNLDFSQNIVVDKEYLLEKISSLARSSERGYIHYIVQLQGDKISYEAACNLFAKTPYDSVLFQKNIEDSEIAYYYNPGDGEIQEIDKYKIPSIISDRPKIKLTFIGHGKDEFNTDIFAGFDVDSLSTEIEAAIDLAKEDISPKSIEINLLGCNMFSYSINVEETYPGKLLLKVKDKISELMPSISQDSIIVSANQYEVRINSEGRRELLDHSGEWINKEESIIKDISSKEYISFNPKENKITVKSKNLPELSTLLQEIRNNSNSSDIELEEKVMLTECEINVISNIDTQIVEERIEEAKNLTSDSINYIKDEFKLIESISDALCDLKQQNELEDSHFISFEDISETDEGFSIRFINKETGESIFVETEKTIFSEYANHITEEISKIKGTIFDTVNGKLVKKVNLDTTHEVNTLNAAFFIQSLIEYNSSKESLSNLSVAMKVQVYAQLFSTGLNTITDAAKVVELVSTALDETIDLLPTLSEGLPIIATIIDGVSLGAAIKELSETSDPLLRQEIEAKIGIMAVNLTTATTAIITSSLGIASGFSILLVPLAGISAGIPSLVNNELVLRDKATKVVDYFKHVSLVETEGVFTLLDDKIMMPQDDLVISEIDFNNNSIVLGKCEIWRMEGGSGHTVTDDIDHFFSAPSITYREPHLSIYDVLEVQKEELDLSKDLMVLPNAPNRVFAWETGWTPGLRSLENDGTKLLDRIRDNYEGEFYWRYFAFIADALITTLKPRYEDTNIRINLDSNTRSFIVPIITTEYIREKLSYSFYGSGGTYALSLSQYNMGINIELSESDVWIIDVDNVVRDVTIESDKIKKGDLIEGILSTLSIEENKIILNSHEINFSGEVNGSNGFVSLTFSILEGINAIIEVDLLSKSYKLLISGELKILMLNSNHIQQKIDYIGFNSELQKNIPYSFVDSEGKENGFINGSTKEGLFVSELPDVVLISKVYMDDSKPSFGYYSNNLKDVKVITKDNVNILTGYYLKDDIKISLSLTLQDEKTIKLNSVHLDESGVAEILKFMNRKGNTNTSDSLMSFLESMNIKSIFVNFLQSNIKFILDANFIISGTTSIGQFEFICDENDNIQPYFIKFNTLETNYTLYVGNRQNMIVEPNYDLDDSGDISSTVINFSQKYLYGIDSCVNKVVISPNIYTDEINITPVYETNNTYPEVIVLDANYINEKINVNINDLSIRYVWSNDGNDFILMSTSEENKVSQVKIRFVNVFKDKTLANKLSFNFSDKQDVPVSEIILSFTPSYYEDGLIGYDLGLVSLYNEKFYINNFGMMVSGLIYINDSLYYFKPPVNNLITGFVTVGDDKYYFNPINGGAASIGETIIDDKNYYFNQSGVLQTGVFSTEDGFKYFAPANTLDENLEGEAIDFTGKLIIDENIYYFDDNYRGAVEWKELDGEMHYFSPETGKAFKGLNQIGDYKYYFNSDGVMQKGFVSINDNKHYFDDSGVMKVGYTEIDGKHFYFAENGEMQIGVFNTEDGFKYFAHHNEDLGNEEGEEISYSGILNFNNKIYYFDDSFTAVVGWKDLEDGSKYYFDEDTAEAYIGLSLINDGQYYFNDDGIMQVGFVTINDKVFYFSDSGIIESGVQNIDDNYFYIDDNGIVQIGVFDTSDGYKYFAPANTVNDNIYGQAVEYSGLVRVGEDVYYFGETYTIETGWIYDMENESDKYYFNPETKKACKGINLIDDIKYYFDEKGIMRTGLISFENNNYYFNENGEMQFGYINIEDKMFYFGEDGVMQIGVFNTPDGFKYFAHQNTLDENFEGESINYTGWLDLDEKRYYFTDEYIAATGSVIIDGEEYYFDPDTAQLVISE
row,Structure (SMILES),inhibition
1,C[C@@H]1CN([C@H](C)CO)C(=O)c2cc(NC(=O)Nc3cccc4ccccc34)ccc2O[C@H]1CN(C)C(=O)Nc1ccccc1,-0.695% (inactive)
2,COc1ccccc1S(=O)(=O)N1CC[C@@H]2[C@H]1c1cc(-c3ccccc3)ccc1N[C@@H]2CO,-0.443% (inactive)
3,CN(C)c1ccc(-c2nnc(-c3cccnc3)o2)cc1,0.383% (inactive)
4,COCC(=O)N(C)C[C@@H]1Oc2ncc(-c3ccccc3OC)cc2C(=O)N([C@@H](C)CO)C[C@@H]1C,-11.6% (inactive)
5,O=C(CSC1c2ccccc2-c2ccccc21)N/N=C/c1ccccc1,2.65% (inactive)
6,CCC(=O)N1C[C@@H](C)[C@H](OC)CN(C)C(=O)c2ccc(NC(=O)COC)cc2OC[C@@H]1C,-0.964% (inactive)
7,C[C@H]1CN([C@@H](C)CO)C(=O)c2cc(NS(=O)(=O)c3ccccc3)ccc2O[C@@H]1CN(C)C(=O)NC1CCCCC1,3.22% (inactive)
8,O=C(C[C@@H]1CC[C@@H]2[C@H](COC[C@H](O)CN2CC2CCOCC2)O1)NCC1CCCCC1,0.565% (inactive)
9,Cc1ccc(S(=O)(=O)N(C)C[C@@H]2OCCCC[C@@H](C)Oc3ccc(NC(=O)Nc4ccc(C(F)(F)F)cc4)cc3C(=O)N([C@@H](C)CO)C[C@@H]2C)cc1,-1.2% (inactive)
10,COCC(=O)Nc1ccc2c(c1)[C@H]1C[C@H](CC(=O)NCc3ccc(OC)cc3)O[C@@H](CO)[C@H]1O2,1.91% (inactive)
11,COCC(=O)Nc1ccc2c(c1)OC[C@H](C)N(C(=O)c1ccccc1F)C[C@H](C)[C@H](OC)CN(C)C2=O,0.041% (inactive)
12,O=C(CCN1CCCCC1)N[C@H]1CC[C@H](CCNS(=O)(=O)c2ccc(F)cc2)O[C@@H]1CO,0.554% (inactive)
13,CN(C)c1ccc(C(=S)N2CCN(C(=S)Nc3ccc(Cl)cc3)CC2)cc1,17.4% (active)
14,Cc1ccc(-c2cnc3c(c2)C(=O)N([C@H](C)CO)C[C@@H](C)[C@H](CN(C)Cc2ccccc2C(=O)O)O3)cc1,0.061% (inactive)
15,O=C(C[C@@H]1C[C@@H]2c3cc(NS(=O)(=O)c4ccc(F)cc4)ccc3O[C@@H]2[C@H](CO)O1)NCc1cc(F)ccc1F,-0.254% (inactive)
16,Cc1nonc1C(=O)N/N=C/c1ccc(O)cc1,5.9% (inactive)
17,C[C@@H]1CCCCO[C@@H](CN(C)C(=O)NC2CCCCC2)[C@H](C)CN([C@H](C)CO)C(=O)c2cc(NS(=O)(=O)c3ccc(Cl)cc3)ccc2O1,-0.076% (inactive)
18,COC(=O)C1=C[C@@H](C(=O)OC)[C@@H]2C3=C(C(=O)[C@]2(C)NC(=O)c2ccccc2)[C@H](C)n2c(=O)n(C)c(=O)n2[C@@H]3C1,11.2% (active)
19,C[C@@H]1CN([C@@H](C)CO)C(=O)c2cc(NC(=O)Nc3ccc(C(F)(F)F)cc3)ccc2O[C@@H](C)CCCCO[C@@H]1CN(C)C(=O)Nc1cccc2ccccc12,-0.569% (inactive)
20,CC(C)NC(=O)N(C)C[C@@H]1Oc2ccc(NS(=O)(=O)c3ccccc3)cc2C(=O)N([C@@H](C)CO)C[C@H]1C,1% (inactive)
21,O=C(COc1ccc([N+](=O)[O-])cc1Cl)Nc1ccc2[nH]c(=O)[nH]c2c1,0.327% (inactive)
22,Cc1noc(C)c1NC(=O)N(C)C[C@@H]1OCCCC[C@H](C)Oc2ccc(NC(=O)NC3CCCCC3)cc2C(=O)N([C@H](C)CO)C[C@@H]1C,0.987% (inactive)
23,Cc1noc(C)c1NC(=O)N(C)C[C@@H]1OCCCC[C@H](C)Oc2ccc(NC(=O)NC3CCCCC3)cc2C(=O)N([C@H](C)CO)C[C@H]1C,1.84% (inactive)
24,O=C1C=CCCN1C(=O)/C=C/c1ccc(F)cc1,0.919% (inactive)

row,Structure (SMILES),inhibition
1,CO[C@@H]1CN(C)C(=O)c2cc(NC(C)=O)ccc2OC[C@H](C)N(Cc2ccccc2F)C[C@@H]1C,-0.886% (inactive)
2,COc1cccc2cc(/C(C)=N/NC(=O)c3ccco3)oc12,14% (active)
3,CO[C@H]1CN(C)C(=O)c2cc(NC(=O)c3cc(C)on3)ccc2OC[C@@H](C)N(C(C)=O)C[C@H]1C,-0.186% (inactive)
4,Cc1cccc(S(=O)(=O)N2CCCCN3[C@@H](CO)[C@H](c4ccc(-c5cccnc5)cc4)[C@@H]3C2)c1,0.453% (inactive)
5,C=CCn1c(SCc2ccccc2)nc2c1c(=O)[nH]c(=O)n2C,1.32% (inactive)
6,Cc1ccc(-c2ccc(=O)n(Cc3ccc(F)cc3Cl)n2)cc1,0.329% (inactive)
7,O=C(NNC(=O)c1csc(-c2cccnc2)n1)Nc1ccc(Cl)cc1,0.087% (inactive)
8,CC(C)CC#Cc1cnc2c(c1)C(=O)N([C@@H](C)CO)C[C@@H](C)[C@@H](CN(C)C(=O)c1cccnc1)O2,-0.559% (inactive)
9,C[C@H](CO)N1C[C@H](C)[C@H](CN(C)Cc2ccc3c(c2)OCO3)OCCCC[C@H](C)Oc2ccc(NC(=O)c3ccccc3)cc2C1=O,-0.045% (inactive)
10,COc1cccc(NC(=O)N[C@@H]2C=C[C@H](CC(=O)NCc3ccccn3)O[C@H]2CO)c1,-0.684% (inactive)
11,CCCC(=O)N1CC2(CCN(C(=O)C3CC3)CC2)c2c(n(C)c3cc(OC)ccc23)[C@H]1CO,-0.231% (inactive)
12,C[C@H](CO)N1C[C@H](C)[C@H](CN(C)S(=O)(=O)c2ccccc2C#N)OCc2cn(nn2)CCCC1=O,-0.086% (inactive)
13,C[C@@H]1CCCCO[C@@H](CN(C)C(=O)NC2CCCCC2)[C@@H](C)CN([C@H](C)CO)C(=O)c2cc(NC(=O)CCCCCC(=O)Nc3ccccc3N)ccc2O1,0.319% (inactive)
14,C[C@H](CO)N1C[C@H](C)[C@H](CN(C)S(=O)(=O)c2cccs2)Oc2ccc(NC(=O)Nc3ccccc3)cc2C1=O,-11.1% (inactive)
15,COc1cccc2cc(C(=O)NCc3ccc(C)cc3)c(=N)oc12,0.357% (inactive)
16,COc1ccc(S(=O)(=O)Nc2ccc3c(c2)C(=O)N([C@@H](C)CO)C[C@@H](C)[C@H](CN(C)S(=O)(=O)c2cccs2)O3)cc1,0.284% (inactive)
17,O=C(Nc1cnccn1)c1cccnc1,1.15% (inactive)
18,C[C@@H]1CCCCO[C@@H](CN(C)C(=O)NC2CCCCC2)[C@@H](C)CN([C@@H](C)CO)C(=O)c2cc(NC(=O)C3CCCCC3)ccc2O1,0.287% (inactive)
19,CNC[C@H]1Oc2cc(C#CC(C)(C)O)ccc2S(=O)(=O)N([C@@H](C)CO)C[C@@H]1C,-0.494% (inactive)
20,CCOC(=O)C1CCN(Cc2c(C(=O)N3CCOCC3)nc3c(C)cccn23)CC1,1.15% (inactive)
21,CCCC#Cc1ccc([C@H]2[C@@H](CO)N3C(=O)CN(C(=O)c4ccncc4)C[C@H]23)cc1,0.225% (inactive)
22,CCOC(=O)c1ccc(NC(=S)N2CCCC2)cc1,1.01% (inactive)
23,COc1ccc(NC(=O)N[C@H]2CC[C@@H](CCNC(=O)c3cc(Cl)cc(Cl)c3)O[C@H]2CO)cc1,-0.154% (inactive)
24,CO[C@@H]1CN(C)C(=O)c2cc(NC(=O)c3ccc4c(c3)OCO4)ccc2OC[C@H](C)N(CCC(F)(F)F)C[C@H]1C,1.3% (inactive)

row,Structure (SMILES),inhibition
1,O=C(c1cccc(F)c1)N1CC[C@@H]2[C@H](CO)Nc3ccc(-c4ccccc4)cc3[C@@H]21,-1.25% (inactive)
2,CCNC(=O)C[C@H]1CC[C@@H]2[C@H](COC[C@H](O)CN2C(=O)Nc2c(C)noc2C)O1,-1.03% (inactive)
3,O=C(Nc1cccc(Cl)c1)N[C@@H]1CC[C@@H](CCNC(=O)C2CCOCC2)O[C@@H]1CO,-0.908% (inactive)
4,CO[C@@H]1CN(C)C(=O)c2cc(NC(C)=O)ccc2OC[C@H](C)N(Cc2ccccn2)C[C@H]1C,0.576% (inactive)
5,CO[C@@H]1CN(C)C(=O)c2cc(NC(=O)C3CC3)ccc2OC[C@H](C)N(C(=O)c2ccccc2F)C[C@H]1C,0.856% (inactive)
6,COc1ccc(CN(C)C[C@H]2OCCCC[C@H](C)Oc3ccc(NC(=O)NC4CCCCC4)cc3C(=O)N([C@@H](C)CO)C[C@@H]2C)cc1,0.374% (inactive)
7,C[C@H]1CN([C@@H](C)CO)C(=O)c2cc(NS(=O)(=O)c3ccc(F)cc3)ccc2O[C@H]1CN(C)CC1CC1,-1.14% (inactive)
8,COC1=C/C(=C/c2c(N)n3nc(CC(=O)N4CCOCC4)sc3nc2=O)C=CC1=O,11.3% (active)
9,COCCNC(=O)[C@@H]1[C@@H](CO)[C@@H]2Cn3c(ccc(-c4ccccc4F)c3=O)[C@@H]2N1C(=O)C1CC1,-1.01% (inactive)
10,O=C(COC(=O)c1cccc(Cl)c1)Nc1ccc2[nH]c(=O)[nH]c2c1,-0.403% (inactive)
11,Cc1noc(C)c1NC(=O)N[C@@H]1CC[C@H](CC(=O)Nc2ccccc2)O[C@H]1CO,2.14% (inactive)
12,CN(C)C(=O)c1ccc(-c2ccc([C@H]3[C@H](CO)N4CCCCN(S(C)(=O)=O)C[C@@H]34)cc2)cc1,-1.71% (inactive)
13,O=C(C[C@H]1CC[C@@H]2[C@H](COC[C@@H](O)CN2CC2CC2)O1)NCC1CC1,-1.35% (inactive)
14,COc1ccc2c3c([nH]c2c1)[C@@H](CO)N(C(=O)CC1CC1)CC31CCN(Cc2cccnc2)CC1,0.524% (inactive)
15,CC(OC(=O)c1cccnc1Cl)C(=O)NC1CCCCC1 (stereo unspecified),15.9% (active)
16,C[C@H]1CN([C@@H](C)CO)C(=O)c2cc(C#Cc3ccccc3F)cnc2O[C@@H]1CN(C)C(=O)C1CC1,-2.35% (inactive)
17,Cn1c(=O)[nH]c(=O)c2c1[nH]c(=S)n2Cc1ccccc1,20.2% (active)
18,COCC(=O)Nc1ccc2c(c1)C(=O)N(C)[C@@H]1CC[C@@H](CC(=O)NCC(F)(F)F)O[C@H]1CO2,0.945% (inactive)
19,COCC(=O)N1CC[C@@H]2[C@@H](CO)Nc3ccc(-c4ccc(C(=O)N(C)C)cc4)cc3[C@@H]21,-1.67% (inactive)
20,O=c1[nH]c(CN2CCOCC2)nc2cc(Cl)ccc12,11.3% (active)
21,Cc1ccccc1-c1ccc(C2[C@@H]3CN(C(=O)C4CCCCC4)C[C@H]2N3)cc1 (stereo partly specified),-3.88% (inactive) and 0.934% (inactive)
22,Cc1cccn2c(CN(C)C3CCCc4ccccc43)c(C(=O)N3CCOCC3)nc12 (stereo unspecified),11% (active)
23,CCC(=O)N(C)C[C@H]1Oc2cc(C#CC3CC3)ccc2S(=O)(=O)N([C@H](C)CO)C[C@H]1C,-0.263% (inactive)
